In all, about 330,000 compounds went through this assay and about 100 (0.03%) were called active. About 1% were inconclusive and are not listed. The call rests on the fitted dose curve; in most records, active means well fitted inhibition curve with a large enough effect; inconclusive means small, poorly fitted or top-dose-only effect; inactive means flat fitted curve, though single readings scatter. For the sample, actives were picked, then their nearest neighbours and some compounds at random.
System: Chaperonin Mm-Cpn (Methanococcus maripaludis)
Assay: Inhibitors of TCP-1 ring complex (TRiC) of Methanococcus maripaludis (MmCpn): qHTS; further: nearly all actives have a fitted effect of over 80% in size;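 on Potency: enzyme at 25 nM with ATP substrate at 10 µM during the reaction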
Settings: purified Mm-Cpn ATPase, ADP Transcreener TR-FRET; series mostly up to 76.9 µM; activity, negative = inhibition: at the top concentration
Source text: The eukaryotic chaperonin TRiC (for TCP-1 ring complex) is an essential and conserved chaperone required for the folding and activation of 10-15% of the proteins encoded by the human genome. […] The TRiC complex consist of two stacked 7-9 membered rings, each containing a central cavity. Substrates are folded within the cavity in an ATP-dependent manner. TRiC is a complex of eight different, essential proteins. As each of the genes encoding the eight subunits is essential for cell viability and no protocol has been developed to over-express this enzyme to high levels. That is why several groups studying the TRiC chaperonin have turned to the archaeal homolog of TRiC, Methanococcus maripaludis (Mm-CPN), and have used this enzyme as a model system for the study of the type II chaperonin family. Small molecule inhibitors of the Mm-CPN enzyme would be extremely useful to study the mechanism of chaperonin activity. Importantly, TRiC and Mm-CPN both require ATP hydrolysis for function. Furthermore, the ATP binding sites are highly conserved among these type II chaperonins. This provides us with an easy, well tested and straightforward assay to identify inhibitors of chaperonin activity. The Mm-CPN assay was developed in 1536-well plate format using the HTRF Transcreener ADP assay kit (Cisbio, Bedford, MA). This assay applied the time resolved fluorescence resonance energy transfer (TR-FRET) principle. ATP in the presence of Mm-CPN is converted to ADP + Pi. An antibody labeled with Eu3+-Cryptate specific and bound to ADP labeled with […] (d2) competes with the unlabeled ADP generated by Mm-CPN. The resulting TR-FRET signal is inversely proportional to the concentration of ADP in the sample. In this assay a reduction in TR-FRET signal is observed with ATP turnover. NIH Chemical Genomics Center [NCGC] NIH Molecular Libraries Probe Centers Network [MLPCN] MLPCN Grant: DA030554-01A1 Assay Submitter (PI): Judith Frydman, Stanford University
Purified Mm-CPN was supplied by the laboratory of Dr. Judith Frydman. Protein samples were stored at -80C as single use aliquots. Protein was thawed in ambient temperature water bath and placed on ice once thawed. Buffer was prepared fresh day of screen. The buffer composition below was used to prepare the working solution of the Mm-CPN protein and ATP substrate. The buffer is comprised of 30 mM TRIS pH 7.4, 100mM KCl, 5mM MgCl2, and 1mM DTT. A final concentration of 25nM Mm-CPN and 10uM ATP per well were used in the screen. Instructions according to the manufacturer were followed for the ADP Transcreener kit. Used 1536 well Greiner white, medium binding (MB), solid bottom plates. Plates were read on the PerkinElmer EnVision plate reader using Excitation = 320 nm and Emission = […], 665 nm. Protocol- 1.Dispense 1.5ul per well of working [Mm-CPN] = 50nM (or 75 ng / well) 2.Spin plate at 1000 rpm for 30 seconds 3.23nl of compound transferred per well 4.Incubate at 37degC for 10 minutes 5.Dispense 1.5ul per well of working [ATP] = 20uM 6.Incubate at 37degC for 30 minutes 7.Dispense 3ul per well of Anti-ADP Cryptate / ADP-d2 mix (prepared as instructed by Cisbio) 8.Incubate at ambient for 30 minutes 9.Read using EnVision
On the % scale 0 is the no-effect control and ±100 the full control effect; potency means the concentration at half of the fitted maximal effect.

**Q.** With CCOc1ccc(NC(=O)CN(C)C(=O)CSc2ccccc2)cc1OCC as the compound, how does the “activity, negative = inhibition” value read?
**A.** The value was -1.05% (inactive).

**Q.** How did the “activity, negative = inhibition” value turn out when CCOC(=O)NC(=O)C(=CNc1cccc(OC)c1)C(=O)NC(=O)OCC was run?
**A.** Its value is -0.345% (inactive).

**Q.** For C/C=N/N(c1ccccc1)c1ccccc1, which “activity, negative = inhibition” value is on record?
**A.** Its value is -0.868% (inactive).

**Q.** CCOc1ccccc1N1CCN(C(=O)c2ccc3[nH]c(C)c(C)c3c2)CC1 was tested. Which “activity, negative = inhibition” value did it give?
**A.** Its value is 0.339% (inactive).

**Q.** For CN(C)c1ccc(N/C=C/C(=O)C(F)(F)F)cc1, which Potency is on record?
**A.** The Potency was 25.1 µM (active).

**Q.** For COCCn1c(SCC(=O)N2CCCCCC2)nc2c(c1=O)SCC2, which “activity, negative = inhibition” value is on record?
**A.** The value was -22% (inactive).

**Q.** O=C(CCl)Nc1ccc(Sc2ccc(NC(=O)CCl)cc2)cc1 was tested. Which “activity, negative = inhibition” value did it give?
**A.** Its value is -5.44% (inactive).

**Q.** With CC1CCN(c2ccc(C(=O)NCc3ccc4c(c3)OCO4)cc2[N+](=O)[O-])CC1 as the compound, how does the “activity, negative = inhibition” value read?
**A.** The value was 0.158% (inactive).

**Q.** How did the “activity, negative = inhibition” value turn out when CCOC(=O)CN1C(=O)N[C@@H](c2ccc(Br)cc2)C(C(C)=O)=C1C was run?
**A.** The value was 0.237% (inactive).

**Q.** How did the “activity, negative = inhibition” value turn out when Cc1ccc(-n2nc(C)c(C(=O)O)c2-n2cccc2)cc1 was run?
**A.** The value was 2.77% (inactive).

**Q.** With Cc1ccc(S(=O)(=O)Nc2ccc3c(c2)C(=O)N([C@H](C)CO)C[C@@H](C)[C@@H](CN(C)C(=O)Nc2cccc4ccccc24)O3)cc1 as the compound, how does the “activity, negative = inhibition” value read?
**A.** The value was 2.37% (inactive).

**Q.** How did the activity, negative = inhibition turn out when Cc1cc2c(c(=O)n1Cc1ccccc1)C1O[C@](CCCCN3C(=O)c4ccccc4C3=O)(Cc3ccccc31)O2 was run?
**A.** The activity, negative = inhibition was -15.5% [at 15.4 µM] (inactive).

**Q.** For Cc1ccc(C)c(N(CC(=O)NCc2ccco2)C(=O)CCC(=O)Nc2ccccn2)c1, which “activity, negative = inhibition” value is on record?
**A.** Its value is -0.588% (inactive).

**Q.** For Nc1ccc(Cl)c(S(=O)(=O)Nc2ccccc2Cl)c1, which “activity, negative = inhibition” value is on record?
**A.** The value was 1.09% (inactive).

**Q.** CCOC(=O)c1cc(-c2ccc(Cl)s2)nc2c1c(C)nn2C was tested. Which “activity, negative = inhibition” value did it give?
**A.** The value was -7.1% (inactive).

**Q.** Which “activity, negative = inhibition” value does the source give for CC(c1ccccc1)n1c(NCCCn2ccnc2)nc2c1c(=O)[nH]c(=O)n2C (centres undefined) here?
**A.** Its value is 0.8% (inactive).

**Q.** Which “activity, negative = inhibition” value does the source give for O=C(CSc1nnc(-c2ccncc2)o1)Nc1cccc(Cl)c1 here?
**A.** Its value is 2.25% (inactive).

**Q.** Which “activity, negative = inhibition” value does the source give for Cc1cccc(N(Cc2ccccc2)C(=O)c2ccccc2F)c1 here?
**A.** Its value is -2.75% (inactive).

**Q.** For O.O.O.O=S(=O)([O-])OC[C@H]1O[C@@H](O[C@]2(COS(=O)(=O)[O-])O[C@H](OS(=O)(=O)[O-])[C@@H](OS(=O)(=O)[O-])[C@@H]2OS(=O)(=O)[O-])[C@H](OS(=O)(=O)[O-])[C@@H](OS(=O)(=O)[O-])[C@@H]1OS(=O)(=O)[O-].[Al], which “activity, negative = inhibition” value is on record?
**A.** The value was 0.62% (inactive).

**Q.** With COc1ccc(O)c(/C=N/N=C/c2cccc([N+](=O)[O-])c2)c1 as the compound, how does the “activity, negative = inhibition” value read?
**A.** The value was 1.75% (inactive).

**Q.** Cc1cccc(N(C(=O)Cc2cccs2)C(C(=O)NC2CCCC2)c2ccsc2)c1 (centres undefined) was tested. Which “activity, negative = inhibition” value did it give?
**A.** The value was -0.0327% (inactive).

**Q.** Which “activity, negative = inhibition” value does the source give for COc1cc(C(c2c(NC(=O)c3ccco3)sc(C)c2C)N2CCOCC2)cc(OC)c1OC (centres undefined) here?
**A.** The value was -2.89% (inactive).

**Q.** For CC(C)N(C(=O)Cn1cc(SCC(=O)N2CCCC2)c2ccccc21)C(C)C, which “activity, negative = inhibition” value is on record?
**A.** Its value is 0.718% (inactive).

**Q.** COC(=O)C1CCN(C(=O)NC2CC(=O)N(c3ccc4c(c3)OCCO4)C2)CC1 (centres undefined) was tested. Which “activity, negative = inhibition” value did it give?
**A.** The value was 3.08% (inactive).

**Q.** With COc1ccc(F)cc1C(=O)COC(=O)c1n[nH]c(=O)c2ccccc12 as the compound, how does the “activity, negative = inhibition” value read?
**A.** Its value is -0.0952% (inactive).

**Q.** How did the “activity, negative = inhibition” value turn out when Cc1ccc(S(=O)(=O)N2CCCCC2)cc1NC(=O)CCNC(=O)c1ccccc1 was run?
**A.** Its value is 0.79% (inactive).

**Q.** Which “activity, negative = inhibition” value does the source give for O=S(=O)(NC1CCN(S(=O)(=O)c2ccc3c(c2)OCCO3)CC1)c1c(F)cccc1F here?
**A.** Its value is 0.533% (inactive).

**Q.** Which “activity, negative = inhibition” value does the source give for CCCCN(CCCC)CCC(O)c1cc2c(Cl)cc(Cl)cc2c2cc(C(F)(F)F)ccc12 (centres undefined) here?
**A.** The value was -0.59% (inactive).

**Q.** With Cc1cccc(C)c1NC(=O)C(Cl)C(=O)c1ccccc1 (centres undefined) as the compound, how does the “activity, negative = inhibition” value read?
**A.** The value was 0.831% (inactive).

**Q.** COC(=O)c1sc2[nH]c(=S)n(N)c(=O)c2c1C was tested. Which “activity, negative = inhibition” value did it give?
**A.** Its value is -11.1% (inactive).

**Q.** For CCN1C(=S)N[C@@H](c2cccc(C(F)(F)F)c2)C(C(=O)OC)=C1C, which “activity, negative = inhibition” value is on record?
**A.** The value was 3.56% (inactive).

**Q.** COc1ccc(-c2[nH]ncc2CN(Cc2nccn2C)C(C)C)cc1F was tested. Which “activity, negative = inhibition” value did it give?
**A.** Its value is -2.61% (inactive).

**Q.** With CCn1c2ccccc2c2cc(NC(=O)Nc3ccc([N+](=O)[O-])cc3C)ccc21 as the compound, how does the “activity, negative = inhibition” value read?
**A.** Its value is 1.13% (inactive).

**Q.** Which “activity, negative = inhibition” value does the source give for Cc1cc(Cl)ccc1NNC(=O)c1snnc1C here?
**A.** Its value is 5.25% (inactive).

**Q.** With CCOc1ccccc1NC(=S)NC(=O)CCc1ccccc1 as the compound, how does the “activity, negative = inhibition” value read?
**A.** Its value is 0.822% (inactive).

**Q.** FC(F)(F)c1ccc(CN2C[C@@H]3C(c4ccccc4)C4(c5ccccc5)CC3(C4)[C@H]2c2ccccc2)cc1 (some centres undefined) was tested. Which “activity, negative = inhibition” value did it give?
**A.** The value was -1.8% (inactive).

**Q.** With CCOC(=O)C1=C(CSc2nnnn2C)N(C)C(=O)NC1c1ccccc1 (centres undefined) as the compound, how does the “activity, negative = inhibition” value read?
**A.** Its value is -0.436% (inactive).

**Q.** How did the “activity, negative = inhibition” value turn out when CCOCc1c(C(=O)N2CCN(Cc3ccc(Br)s3)CC2)oc2ccccc12 was run?
**A.** Its value is 0.351% (inactive).

**Q.** For CCCCc1ccc(NC(=O)CN2C(=O)NC(Cc3ccccc3)C2=O)cc1 (centres undefined), which “activity, negative = inhibition” value is on record?
**A.** The value was -0.0707% (inactive).

**Q.** How did the “activity, negative = inhibition” value turn out when COc1ccc2nc(NC3=NCN(CC4CCCO4)CN3)nc(C)c2c1 (centres undefined) was run?
**A.** Its value is 1.76% (inactive).

**Q.** For O=C(CSc1ncnc2c1cnn2CCc1ccccc1)Nc1ccc(F)cc1, which “activity, negative = inhibition” value is on record?
**A.** Its value is -0.16% (inactive).

**Q.** How did the Potency turn out when O=C(Nc1ccncc1)c1cc(-c2ccccn2)nc2ccc(Br)cc12 was run?
**A.** The Potency was 44.7 µM (active).

**Q.** How did the “activity, negative = inhibition” value turn out when c1csc(-c2nnc(COc3ccc4c(c3)OCO4)o2)c1 was run?
**A.** The value was 0.221% (inactive).

**Q.** For Cc1cc(=O)oc2cc(OCC(=O)Nc3nnc(C4CC4)s3)ccc12, which “activity, negative = inhibition” value is on record?
**A.** The value was -0.34% (inactive).

**Q.** Which “activity, negative = inhibition” value does the source give for CCCOC1CCCN(Cc2cn(C)nc2-c2ccccc2F)C1 (centres undefined) here?
**A.** Its value is -0.377% (inactive).

**Q.** For COc1cccc(N2CC(C(=O)NCc3n[nH]c(=O)c4ccccc34)CC2=O)c1 (centres undefined), which “activity, negative = inhibition” value is on record?
**A.** Its value is 2.26% (inactive).

**Q.** For CCCSC1=C(C#N)C(c2ccccc2C)C(C(=O)OC)C(=O)N1 (centres undefined), which “activity, negative = inhibition” value is on record?
**A.** The value was 0.631% (inactive).

**Q.** Which “activity, negative = inhibition” value does the source give for COc1cccc(NS(=O)(=O)c2ccc(-c3coc(C)n3)cc2)c1 here?
**A.** Its value is 1.38% (inactive).

**Q.** COc1cc(C2C(C(=O)c3sc(C)nc3C)=C(O)C(=O)N2CCN(C)C)cc(OC)c1OC (centres undefined) was tested. Which “activity, negative = inhibition” value did it give?
**A.** Its value is -0.311% (inactive).

**Q.** Which “activity, negative = inhibition” value does the source give for OCCNc1nc2ccccc2n1-c1ncnc2sc3c(c12)CCC3 here?
**A.** Its value is 0.0901% (inactive).

**Q.** Cc1ccccc1N1CCN(CCCN2C(=O)C3CCCCN3C2=O)CC1 (centres undefined) was tested. Which “activity, negative = inhibition” value did it give?
**A.** The value was -0.311% (inactive).

**Q.** Which “activity, negative = inhibition” value does the source give for CCOc1ccc(C(CCc2ccccc2)NC(=O)c2ccc(OC)c(OC)c2)cc1OCC (centres undefined) here?
**A.** The value was 0.0376% (inactive).

**Q.** With Cn1c(N)c(C(=O)COC(=O)c2cccc(S(=O)(=O)N3CCOCC3)c2)c(=O)n(C)c1=O as the compound, how does the “activity, negative = inhibition” value read?
**A.** Its value is -2.55% (inactive).

**Q.** How did the “activity, negative = inhibition” value turn out when CCOc1ccc(NC(=O)CN(C)C(=O)c2cccc(S(=O)(=O)N3CCCC3)c2)cc1OCC was run?
**A.** The value was 2% (inactive).

Reference: PubChem BioAssay AID504842 (National Center for Advancing Translational Sciences (NCATS), 2011)
